Source: PubChem BioAssay (Tox21)
Results filed as inconclusive are left out. The source made the active and inactive calls. Unless noted, the call rests on the fitted dose curve; in most records, active means well fitted curve in the direction sought with a large enough effect in the repeat runs; inconclusive means weak or mixed curves; inactive means no such curve, though single readings can be large; an effect the other way counts as inactive or inconclusive.

Key:
[1] = qHTS assay to identify small molecule antagonists of the vitamin D receptor (VDR) signaling pathway - cell viability counter screen (AID 743225); further: on the % scale 0 is the no-effect control and ±100 the full control effect; nearly all actives have a fitted effect of over 50% in size
Summary of the method: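 Compounds were pinned onto VDR-bla HEK 293T cells together with 1-alpha,25-dihydroxyvitamin D3 at 3 nM final. After 16 h at 37C and 5% CO2 plus the reporter readout, cell viability was measured by CellTiter-Glo luminescence (30 min, room temperature).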

[2] = qHTS assay to identify small molecule agonists of the NFkB signaling pathway (AID 1159509; active means well fitted curve in the direction sought with a large enough effect in the signal ratio in the repeat runs, not every such curve was filed as active; the % refers to the signal ratio; further: series mostly up to about 61 µM; on the % scale 0 is the no-effect control and ±100 the full control effect)
Summary of the method: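 NFkB-bla ME-180 cells with a beta-lactamase reporter under an NF-kB response element were plated overnight, treated with compounds in DMSO for 5 hr at 37 C, then loaded with FRET substrate for 1.5 hr at room temperature.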

[3] = qHTS assay to identify small molecule agonists of the endoplasmic reticulum stress response signaling pathway (AID 1159516; active means well fitted activation curve with a large enough effect in the signal ratio in the repeat runs, not every such curve was filed as active; the % refers to the signal ratio; further: on the % scale 0 is the no-effect control and ±100 the full control effect)
Summary of the method: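 CellSensor ESRE-bla HeLa cells, 1,500 per well, plated overnight, then exposed to compounds for 5 hr at 37 C. Beta-lactamase reporter read with LiveBLAzer B/G FRET substrate after 2 hr at room temperature, 405 nm excitation, 460 and 530 nm emission.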

[4] = molecular target: Nuclear receptor ROR-gamma (Homo sapiens) (UniProt P51449); assay: qHTS assay to identify small molecule antagonists of the retinoid-related orphan receptor gamma (ROR-gamma) signaling pathway (AID 1159521;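 further: CHO cells with doxycycline inducible ROR-gamma driving an RORE luciferase reporter; top concentration of the series differs between compounds; on the % scale 0 is the no-effect control and ±100 the full control effect; nearly all actives have a fitted effect of over 50% in size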)
Summary of the method: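 Test compounds were applied to Tet-on RORγ CHO cells 2 h ahead of doxycycline hyclate (1 uM final). Luciferase reporter activity was quantified by luminescence after 16 h at 37 C and 5% CO2.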

[5] = qHTS assay to identify small molecule agonists of the AP-1 signaling pathway - cell viability counter screen (AID 1159525; calls by dose curve; further: nearly all actives have a fitted effect of over 55% in size)
Summary of the method: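 Luminescent ATP readout (Cell Titer Glo, 30 min RT), normalised to DMSO and tetra n-octyl ammonium bromide controls. Cells were ME-180 AP-1-bla in 0.5% dialyzed FBS Opti-MEM, with a 5 h, 37 °C compound exposure.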

[6] = qHTS assay to identify small molecule agonists of the AP-1 signaling pathway (AID 1159526; calls by dose curve; further: on the % scale 0 is the no-effect control and ±100 the full control effect)
[7] = qHTS assay to identify small molecule antagonists of the retinoid-related orphan receptor gamma (ROR-gamma) signaling pathway - cell viability counter screen (AID 1159520); further: on the % scale 0 is the no-effect control and ±100 the full control effect; nearly all actives have a fitted effect of over 50% in size
Summary of the method: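 Cytotoxicity was read from cellular ATP (CellTiter-Glo luminescence) after 16 hr at 37 C with 1 uM doxycycline induction. The inducer was added 2 hr after compound transfer to Tet-on ROR gamma CHO cells.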

[8] = qHTS assay to identify small molecule agonists of the vitamin D receptor (VDR) signaling pathway - cell viability counter screen (AID 743224); further: series mostly up to about 63 µM; on the % scale 0 is the no-effect control and ±100 the full control effect; nearly all actives have a fitted effect of over 50% in size
Summary of the method: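 VDR-bla cells, 4 h after plating, exposed to compounds for 16 h at 37C; viability then read in the same wells as CellTiter-Glo luminescence after 30 min at room temperature, following the bla FRET read.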

[9] = qHTS assay to identify small molecule agonists of the endoplasmic reticulum stress response signaling pathway - cell viability counter screen (AID 1159517; calls by dose curve)
Summary of the method: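 Cells, HeLa ESRE-bla; density, 1,500/well; dosing, 5 hr at 37 C, 5% CO2; readout, CellTiter-Glo luminescence after 30 min RT.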

[10] = qHTS assay to identify small molecule agonists of the NFkB signaling pathway - cell viability counter screen (AID 1159515; calls by dose curve; further: series mostly up to about 61 µM; on the % scale 0 is the no-effect control and ±100 the full control effect; nearly all actives have a fitted effect of over 55% in size)
Summary of the method: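 NFkB-bla ME-180 cells, 2,000/well, plated overnight at 37 C; compound added for 5 hr at 37 C. Viability read in the same wells as the bla reporter, by CellTiter-Glo luminescence after 30 min at room temperature.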

CCN[C@@H](C)Cc1ccccc1
inactive: Potency [1] | outcome [2] | outcome [3] | Potency [4] | Potency [5] | outcome [6]

CC(=O)OCC1=C(C(=O)O)N2C(=O)[C@@H](N)[C@H]2SC1
inactive: Potency [1] | outcome [2] | outcome [3] | activity, negative = cytotoxicity [7] 5.7% [at 19 µM] | activity change, negative = inhibition [4] 30.2% [at 19 µM] | viability change, negative = cytotoxic [5] -1.2% [at 15.8 µM] | activation [6] 4.04% [at 15.8 µM]

CN(C)CCc1c[nH]c2cccc(OP(=O)(O)O)c12
inactive: Potency [8] | Potency [1] | outcome [2] | outcome [3] | Potency [7] | Potency [4] | Potency [5] | outcome [6]

CCN(CCO)CCn1c(Cc2ccccc2)nc2c1c(=O)n(C)c(=O)n2C
inactive: Potency [8] | Potency [1] | outcome [2] | outcome [3] | Potency [9] | Potency [7] | Potency [4] | Potency [5] | outcome [6]

CNC(=O)Oc1ccccc1C(C)C
inactive: Potency [8] | Potency [1] | outcome [2] | outcome [3] | Potency [9] | Potency [7] | Potency [4] | Potency [5] | outcome [6]

CN=CNc1ccc(C)cc1C
inactive: Potency [8] | Potency [1] | outcome [2] | outcome [3] | Potency [7] | Potency [4] | Potency [5] | outcome [6]

NC(=O)OCCCc1ccccc1
inactive: Potency [8] | Potency [1] | outcome [2] | outcome [3] | Potency [9] | Potency [7] | Potency [4] | Potency [5] | outcome [6]

Cc1ccc2cc(C)ccc2c1
inactive: Potency [1] | outcome [2] | outcome [3] | Potency [9] | Potency [7] | Potency [4] | Potency [5] | outcome [6]

N[C@@H]1C[C@H]1c1ccccc1
inactive: Potency [1] | outcome [2] | outcome [3] | Potency [9] | Potency [7] | Potency [4] | Potency [5] | outcome [6]

CC(C)c1ccc(O)cc1
inactive: Potency [8] | outcome [2] | outcome [3] | Potency [4] | Potency [5] | outcome [6]

O=C(O)C(Cl)Br (configuration not stated)
inactive: outcome [10] | outcome [3] | Potency [9] | Potency [7] | Potency [4] | Potency [5] | outcome [6]

NC1(c2ccccc2)CCCCC1
inactive: Potency [8] | Potency [1] | outcome [2] | outcome [3] | Potency [7] | Potency [4] | Potency [5] | outcome [6]

CN1COCN(Cc2cnc(Cl)s2)/C1=N\[N+](=O)[O-]
inactive: Potency [1] | outcome [2] | outcome [3] | Potency [9] | Potency [7] | Potency [4] | Potency [5] | outcome [6]

CC(Cl)(Cl)Cl
inactive: Potency [8] | Potency [1] | outcome [10] | outcome [3] | Potency [9] | Potency [7] | Potency [4] | Potency [5] | outcome [6]

ClCC1CO1 (configuration not stated)
inactive: Potency [8] | Potency [1] | outcome [2] | outcome [3] | Potency [9] | Potency [7] | Potency [4] | Potency [5] | outcome [6]

O=C1CC(=O)NC(=O)N1
inactive: Potency [8] | Potency [1] | outcome [2] | outcome [3] | Potency [9] | Potency [7] | Potency [4] | Potency [5] | outcome [6]

N=C(N)[Se]
inactive: Potency [8] | Potency [1] | outcome [2] | outcome [3] | Potency [9] | Potency [7] | Potency [4] | Potency [5] | outcome [6]

CCC(CC)(CNC(=O)CCCO)c1cccc(OC)c1
inactive: Potency [8] | Potency [1] | outcome [2] | outcome [3] | Potency [9] | Potency [7] | Potency [4] | Potency [5] | outcome [6]

COC(=O)c1ccc(CBr)cc1
inactive: Potency [8] | Potency [1] | outcome [2] | outcome [3] | Potency [7] | Potency [4] | Potency [5] | outcome [6]

CCNc1nc(NCC)nc(SC)n1
inactive: Potency [8] | Potency [1] | outcome [2] | outcome [3] | Potency [9] | Potency [7] | Potency [4] | Potency [5] | outcome [6]

C=CCC1(C(C)CC)C(=O)NC(=O)NC1=O (configuration not stated)
inactive: Potency [8] | Potency [1] | outcome [10] | outcome [3] | Potency [9] | Potency [7] | Potency [4] | Potency [5] | outcome [6]

CCOC(=O)c1ncn2c1CN(C)C(=O)c1c(I)cccc1-2
inactive: Potency [8] | Potency [1] | outcome [2] | outcome [3] | Potency [9] | Potency [4] | Potency [5] | outcome [6]

O=c1[nH]oc2c1CCNC2
inactive: Potency [1] | outcome [2] | outcome [3] | Potency [9] | Potency [4] | Potency [5] | outcome [6]
